High-throughput results deposited in PubChem BioAssay by several laboratories.
HSP90 refold inh: blocks HSP90-mediated luciferase refolding in reticulocyte lysate. Rabbit reticulocyte lysate, luciferase refolding luminescence, 3 h. inhibition, % at 5.6 µM. 290,000 tested, 0.91% active. AID 1789;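 active = inhibition above the screen-wide mean plus 3 SD, computed separately per campaign, cut at about 16% in these data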;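 also: 0% = DMSO wells and 100% = 60 µM geldanamycin wells; inhibitors lower the luminescence because luciferase stays unfolded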
Peg3 prom inh: reduces Peg3 promoter-driven luciferase expression in HeLa; inhibition, % at 20 µM; AID 588405; HeLa PEG-Prom luciferase reporter, luminescence, overnight; 360,000 tested, 1.7% active;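 active = inhibition of at least 50% at 20 µM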
LGR2 antag: Drosophila LGR2 receptor signaling inhibition. 380,000 tested, 0.35% active. inhibition, % at 9.99 µM. HEK293 LGR2, CRE-luciferase, bursicon-stimulated, 4 h;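 active = drop in luminescence signal, shown as inhibition above about 50% in the replicate tests, limit read from the data, passing the limit was not always enough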;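 also: agonist challenge used bursicon conditioned medium at about half maximal strength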
CF NFkB block: blocks PAF-induced NF-kB reporter in cystic fibrosis cells; KKLEB NF-kB-GFP reporter, GFP fluorescence overnight; 360,000 tested, 0.86% active; AID 588850; inhibition, % at 5 µM;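 active = at least 50% inhibition at 5 µM, scaled per plate between neutral and stimulator controls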;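 also: PAF is a Pseudomonas aeruginosa culture filtrate used as stimulus; plate controls were PAF-stimulated DMSO wells for no effect and unstimulated DMSO wells for full effect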
Mdm2-MdmX inh: human Mdm2/MdmX binding inhibition; SaOS-2 split-luciferase Mdm2/MdmX complementation, luminescence; inhibition, % at 8 µM; 330,000 tested, 3% active; AID 485346;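 active = inhibition of at least 50% at 8 µM in the primary screen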
KKLEB cytotox: reduces viability of KKLEB cystic fibrosis airway cells; KKLEB CF airway cells viability, ATPlite luminescence, overnight; active compounds read low; cells stimulated with P. aeruginosa culture filtrate; activity change (cytotoxicity), % at 5 µM; 360,000 tested, 0.36% active;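 active = corrected activity change at or below -50% at 5 µM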
Mdm2 MdmX conf: human Mdm2/MdmX binding inhibition, confirmed | inhibition, % at 8 µM | shares compounds with Mdm2-MdmX inh | luminescent assay | AID 489028 | 10,000 tested, 55% active; in the data active = inhibition above about 40%
FLuc counter: counter-screen for Mdm2/MdmX inhibitors: full-length luciferase | inhibition, % at 8 µM | SaOS-2 full-length luciferase counterscreen, luminescence | shares compounds with Mdm2-MdmX inh | 6,200 tested, 77% active | AID 504607;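 active = mean inhibition at 8 µM reaching about 37%, which flags the compound as non-specific, limit read from the data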;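 also: p53-null SaOS-2 cells with luciferase driven by a doxycycline-inducible promoter; compound on cells about two nights before reading with doxycycline added after day one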
The depositor's hits bear a star; x = not tested or not shown. In the library only some 3.6% were active in any assay of this set; here they are far more common.

SMILES | HSP90 refold inh | Peg3 prom inh | LGR2 antag | CF NFkB block | Mdm2-MdmX inh | KKLEB cytotox | Mdm2 MdmX conf | FLuc counter
CCCCCCNC(=O)c1cn(CC)c2cc(N3CCN(C)CC3)c(F)cc2c1=O | 0 | 54* | -2 | 4 | 51* | -12 | 28 | x
Cc1cc(C(=O)Nc2cccc3c2O[C@@H](CN(C)Cc2ccc4c(c2)OCO4)[C@H](C)CN([C@H](C)CO)C3=O)n(C)n1 | x | x | -9 | x | x | x | x | x
O=C(c1ccc(S(=O)(=O)c2ccccc2Cl)c([N+](=O)[O-])c1)N1CCCCCC1 | 2 | 18 | 4 | 21 | 51* | -4 | 25 | x
CCc1nnc(NC(=O)CSc2nc(-c3ccccc3)cc(-c3ccc(OC)cc3)c2C#N)s1 | 5 | 28 | 10 | 7 | 88* | -25 | 9 | x
C=CC[C@@H](CC(=O)N[C@H](CO)Cc1ccccc1)C(=O)N[C@H](COC(=O)[C@@H](CC=C)Cc1ccc(F)cc1)Cc1c[nH]c2ccccc12 | x | 46 | 12 | 22 | 81* | -8 | 49* | 37*
Cc1nn(CC(=O)Nc2cccc(Cl)c2)c(=O)c2cc(-c3ccccc3)nn12 | -8 | 48 | -2 | 16 | 56* | -5 | 12 | x
O=C(COc1ccc(F)cc1)Nc1nc(-c2ccccn2)cs1 | x | 31 | 0 | -1 | 64* | -6 | 70* | 62*
COCC(=O)Nc1ccc2c(c1)OC[C@H](C)N(C(=O)C1CCCC1)C[C@@H](C)[C@@H](OC)CN(C)C2=O | x | x | -16 | x | x | x | x | x
C=C(C)COc1ccc(-c2n[nH]c(C)c2-c2ccc(Br)cc2)c(O)c1 | -2 | 46 | x | 24 | 86* | -27 | 56* | 51*
O=C1CCCC(=O)N1c1ccc(O)cc1 | -3 | -4 | -14 | -4 | 21 | -9 | x | x
O=C(C1CCCCC1)N1CC2(C1)[C@@H](c1ccccc1)[C@@H](CO)N2C(=O)NC1CCCC1 | x | x | -11 | x | x | x | x | x
CN1[C@@H]2c3ccc(C4=CCCC4)c(=O)n3C[C@H]1[C@H](CO)[C@H]2C(=O)NC1Cc2ccccc2C1 | x | x | 24 | x | x | x | x | x
O=C(C[C@@H]1C[C@@H]2c3cc(NC(=O)NC4CCCCC4)ccc3O[C@@H]2[C@@H](CO)O1)NC1CCCC1 | x | x | -18 | x | x | x | x | x
COc1ccc(S(=O)(=O)N(C)C[C@H]2Oc3ncc(C#CC4(O)CCCC4)cc3C(=O)N([C@H](C)CO)C[C@@H]2C)cc1 | x | x | -2 | x | x | x | x | x
C[C@@H]1CN([C@H](C)CO)C(=O)Cc2cc(NC(=O)Cn3cnnn3)ccc2O[C@H]1CN(C)C(=O)Nc1ccc(F)cc1 | x | x | 7 | x | x | x | x | x
Cc1cccc(N2C(=O)CC(N3CCC(c4nc5ccccc5[nH]4)CC3)C2=O)c1 (stereo not drawn) | 4 | 2 | x | -5 | -1 | 18 | x | x
CC(C)NCC(O)Cn1c2c(c3ccccc31)CCc1c-2cnn1-c1ccccc1 (stereo not drawn) | -1 | 104* | x | -1 | 98* | -1 | 74* | 12
CC(=O)c1c(-c2ccccc2)[nH]c2ccccc12 | -2 | 31 | 7 | -1 | 52* | -4 | 33 | x
CCOc1cc(CNC2CCCC2)cc(Cl)c1OCc1ccc(F)cc1 | 2 | 91* | x | 11 | 58* | -21 | 44* | 80*
C(=C\c1ccccn1)/c1ccncc1 | 2 | -45 | -2 | -7 | 2 | -12 | x | x
COc1cc2sc(NC(=O)c3ccco3)nc2cc1Cl | 2 | -175 | -36 | 3 | 64* | -1 | -56 | x
O=C(NCC1CC1)[C@H]1[C@H](CO)[C@H]2Cn3c(ccc(-c4ccccc4F)c3=O)[C@@H]1N2Cc1ccccc1 | x | x | 14 | x | x | x | x | x
Nc1ccc2c(c1)C(=O)C(=O)c1ccccc1-2 | 16* | 100* | x | 80* | 98* | -96* | 99* | 1
COc1cc(NC(=S)N2CCN(C/C=C/c3ccccc3)CC2)cc(OC)c1 | -2 | 18 | 11 | 15 | 35 | -10 | x | x
CN[C@H]1CCc2cc(OC)c(OC)c(OC)c2-c2ccc(N(C)CC(OC)OC)c(=O)cc21 | 2 | -3 | 2 | 8 | 71* | -3 | 49* | 66*
O=C(C[C@H]1CC[C@@H]2[C@H](COC[C@H](O)CN2C(=O)c2ccc3c(c2)OCO3)O1)NC1Cc2ccccc2C1 | x | x | 9 | x | x | x | x | x
